Measurements as given in the supplement of paper PMC11732987, “Enantioselective OTUD7B fragment discovery through chemoproteomics screening and high-throughput optimisation” (Communications Chemistry, 2025).

What was measured:
Assay in all cases: log2 ratio of Biotin-Ahx-Ub-VS probe labelling (fragment/DMSO); higher = less target engagement (more negative = stronger competition), active = hit call of the paper (q ≤ 0.05, log2 ratio ≤ -1)
Settings in all cases: compound concentration: 200 uM; treatment time: 3 h
USP42 = molecular target: T1, USP42 (UniProt Q9H9J4)
T1 sequence (whole entry): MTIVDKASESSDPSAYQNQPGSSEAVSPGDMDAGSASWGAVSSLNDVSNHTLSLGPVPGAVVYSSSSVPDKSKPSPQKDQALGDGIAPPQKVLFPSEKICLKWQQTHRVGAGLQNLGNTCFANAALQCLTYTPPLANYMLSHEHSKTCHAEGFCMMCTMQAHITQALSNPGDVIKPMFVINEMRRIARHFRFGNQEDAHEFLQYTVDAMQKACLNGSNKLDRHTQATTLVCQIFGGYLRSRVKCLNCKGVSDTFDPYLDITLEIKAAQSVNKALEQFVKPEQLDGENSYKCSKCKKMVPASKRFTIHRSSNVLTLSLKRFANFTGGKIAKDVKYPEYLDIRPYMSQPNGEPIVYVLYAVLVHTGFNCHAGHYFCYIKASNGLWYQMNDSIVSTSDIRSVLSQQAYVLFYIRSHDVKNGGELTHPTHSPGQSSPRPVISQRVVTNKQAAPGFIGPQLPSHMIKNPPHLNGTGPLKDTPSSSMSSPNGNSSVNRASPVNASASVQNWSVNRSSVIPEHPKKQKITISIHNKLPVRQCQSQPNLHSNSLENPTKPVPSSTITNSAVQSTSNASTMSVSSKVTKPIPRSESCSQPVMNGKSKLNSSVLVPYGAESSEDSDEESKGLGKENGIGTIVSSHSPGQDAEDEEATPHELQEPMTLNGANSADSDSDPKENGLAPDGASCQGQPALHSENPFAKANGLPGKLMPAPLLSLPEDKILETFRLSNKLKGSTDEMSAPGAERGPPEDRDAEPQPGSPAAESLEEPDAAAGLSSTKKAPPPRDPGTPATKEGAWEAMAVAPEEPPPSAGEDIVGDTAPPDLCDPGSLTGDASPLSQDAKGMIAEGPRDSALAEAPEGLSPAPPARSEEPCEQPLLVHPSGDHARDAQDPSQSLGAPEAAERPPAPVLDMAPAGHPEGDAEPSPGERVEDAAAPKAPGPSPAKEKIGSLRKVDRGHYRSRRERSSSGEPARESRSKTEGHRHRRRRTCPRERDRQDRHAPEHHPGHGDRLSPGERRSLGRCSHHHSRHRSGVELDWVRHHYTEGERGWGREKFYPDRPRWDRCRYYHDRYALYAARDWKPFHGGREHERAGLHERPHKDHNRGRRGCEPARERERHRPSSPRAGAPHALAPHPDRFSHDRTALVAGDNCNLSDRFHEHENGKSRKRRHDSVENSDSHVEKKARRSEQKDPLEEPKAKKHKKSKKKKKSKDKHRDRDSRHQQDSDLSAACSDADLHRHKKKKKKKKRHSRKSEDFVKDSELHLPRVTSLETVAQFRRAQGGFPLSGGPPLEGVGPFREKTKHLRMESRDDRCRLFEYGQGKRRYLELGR
Outline: (§1)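 HEK293T lysate (495 µg per sample, in Tris/CHAPS/IGEPAL buffer with protease inhibitors) was exposed in triplicate for 3 h to fragment at 200 µM or to vehicle, then to Biotin-Ahx-Ub-VS at 0.5 µM final for 1 h. Labelled DUBs were enriched on NeutrAvidin, digested with LysC and trypsin, and analysed by diaPASEF LC-MS/MS. Spectronaut label-free quantities were normalised to the global median, and values are average log2 ratios of fragment over vehicle from an unpaired t-test. Only proteins with ≥2 unique peptides were used.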

USP46 = USP46 (UniProt P62068)
Outline: as §1

USP47 = molecular target: T2, USP47 (UniProt Q96K76)
T2 sequence (whole entry): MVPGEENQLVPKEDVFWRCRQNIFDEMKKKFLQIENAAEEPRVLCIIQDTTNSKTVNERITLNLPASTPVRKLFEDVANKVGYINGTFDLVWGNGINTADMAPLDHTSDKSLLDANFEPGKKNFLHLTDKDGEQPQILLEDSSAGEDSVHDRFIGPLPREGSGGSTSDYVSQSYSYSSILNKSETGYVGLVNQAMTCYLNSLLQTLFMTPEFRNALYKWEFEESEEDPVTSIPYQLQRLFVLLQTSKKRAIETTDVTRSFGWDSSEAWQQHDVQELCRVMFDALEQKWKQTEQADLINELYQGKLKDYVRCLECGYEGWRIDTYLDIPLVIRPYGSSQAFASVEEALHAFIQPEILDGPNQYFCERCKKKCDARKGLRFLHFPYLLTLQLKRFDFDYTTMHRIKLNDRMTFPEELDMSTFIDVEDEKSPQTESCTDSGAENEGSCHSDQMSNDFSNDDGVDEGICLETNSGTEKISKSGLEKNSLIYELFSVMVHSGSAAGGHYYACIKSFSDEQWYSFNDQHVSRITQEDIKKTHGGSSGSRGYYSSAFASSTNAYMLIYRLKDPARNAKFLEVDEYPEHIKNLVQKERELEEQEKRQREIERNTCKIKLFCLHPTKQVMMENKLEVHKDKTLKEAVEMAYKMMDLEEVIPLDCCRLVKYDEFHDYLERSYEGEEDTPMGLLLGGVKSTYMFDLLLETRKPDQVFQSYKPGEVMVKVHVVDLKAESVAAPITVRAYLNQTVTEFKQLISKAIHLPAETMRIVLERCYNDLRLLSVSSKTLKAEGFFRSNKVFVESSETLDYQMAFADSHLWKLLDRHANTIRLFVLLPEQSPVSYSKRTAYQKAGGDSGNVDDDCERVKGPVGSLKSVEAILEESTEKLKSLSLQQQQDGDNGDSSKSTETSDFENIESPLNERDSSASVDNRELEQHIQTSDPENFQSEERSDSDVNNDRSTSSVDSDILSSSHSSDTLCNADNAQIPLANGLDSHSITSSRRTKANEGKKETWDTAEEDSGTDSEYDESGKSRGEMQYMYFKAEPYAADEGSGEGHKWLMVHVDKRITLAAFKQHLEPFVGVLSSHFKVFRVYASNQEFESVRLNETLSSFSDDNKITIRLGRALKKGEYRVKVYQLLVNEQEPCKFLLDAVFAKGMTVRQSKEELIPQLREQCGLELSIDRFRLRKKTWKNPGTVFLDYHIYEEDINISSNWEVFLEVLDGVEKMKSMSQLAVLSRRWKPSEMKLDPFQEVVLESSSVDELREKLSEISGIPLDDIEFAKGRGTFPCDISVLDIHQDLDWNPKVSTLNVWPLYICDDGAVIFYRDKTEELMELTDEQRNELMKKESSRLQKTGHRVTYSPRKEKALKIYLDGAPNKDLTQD
Outline: as §1

USP48 = molecular target: T3, USP48 (UniProt Q86UV5)
T3 sequence (whole entry): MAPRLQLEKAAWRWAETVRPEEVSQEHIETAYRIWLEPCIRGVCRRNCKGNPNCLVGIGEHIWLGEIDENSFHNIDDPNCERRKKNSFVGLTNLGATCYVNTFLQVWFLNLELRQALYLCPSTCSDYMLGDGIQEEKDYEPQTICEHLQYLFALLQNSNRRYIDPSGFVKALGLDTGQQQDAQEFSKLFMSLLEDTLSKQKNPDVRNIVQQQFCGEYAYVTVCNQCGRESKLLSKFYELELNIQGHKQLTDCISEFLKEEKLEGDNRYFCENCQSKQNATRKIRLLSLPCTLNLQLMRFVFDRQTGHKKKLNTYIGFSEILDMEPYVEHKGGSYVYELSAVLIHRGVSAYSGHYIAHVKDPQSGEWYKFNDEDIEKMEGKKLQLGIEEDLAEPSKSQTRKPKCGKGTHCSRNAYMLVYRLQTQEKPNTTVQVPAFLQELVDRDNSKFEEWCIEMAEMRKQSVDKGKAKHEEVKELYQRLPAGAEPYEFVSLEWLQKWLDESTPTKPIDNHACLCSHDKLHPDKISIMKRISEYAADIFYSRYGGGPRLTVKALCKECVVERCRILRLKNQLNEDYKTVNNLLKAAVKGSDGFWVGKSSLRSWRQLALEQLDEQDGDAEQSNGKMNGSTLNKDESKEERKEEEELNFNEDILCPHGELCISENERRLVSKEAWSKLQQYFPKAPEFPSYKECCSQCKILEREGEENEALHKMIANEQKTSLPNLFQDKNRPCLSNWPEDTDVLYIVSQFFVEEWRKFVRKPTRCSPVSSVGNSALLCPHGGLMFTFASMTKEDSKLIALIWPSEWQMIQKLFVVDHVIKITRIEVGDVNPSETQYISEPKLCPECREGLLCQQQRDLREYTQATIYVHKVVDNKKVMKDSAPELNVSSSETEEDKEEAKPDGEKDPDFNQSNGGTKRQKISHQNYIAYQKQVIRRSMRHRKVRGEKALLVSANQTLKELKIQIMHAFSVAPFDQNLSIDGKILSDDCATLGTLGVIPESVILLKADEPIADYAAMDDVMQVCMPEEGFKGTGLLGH
Outline: as §1

USP5 = molecular target: T4, USP5 (UniProt P45974)
T4 sequence (whole entry): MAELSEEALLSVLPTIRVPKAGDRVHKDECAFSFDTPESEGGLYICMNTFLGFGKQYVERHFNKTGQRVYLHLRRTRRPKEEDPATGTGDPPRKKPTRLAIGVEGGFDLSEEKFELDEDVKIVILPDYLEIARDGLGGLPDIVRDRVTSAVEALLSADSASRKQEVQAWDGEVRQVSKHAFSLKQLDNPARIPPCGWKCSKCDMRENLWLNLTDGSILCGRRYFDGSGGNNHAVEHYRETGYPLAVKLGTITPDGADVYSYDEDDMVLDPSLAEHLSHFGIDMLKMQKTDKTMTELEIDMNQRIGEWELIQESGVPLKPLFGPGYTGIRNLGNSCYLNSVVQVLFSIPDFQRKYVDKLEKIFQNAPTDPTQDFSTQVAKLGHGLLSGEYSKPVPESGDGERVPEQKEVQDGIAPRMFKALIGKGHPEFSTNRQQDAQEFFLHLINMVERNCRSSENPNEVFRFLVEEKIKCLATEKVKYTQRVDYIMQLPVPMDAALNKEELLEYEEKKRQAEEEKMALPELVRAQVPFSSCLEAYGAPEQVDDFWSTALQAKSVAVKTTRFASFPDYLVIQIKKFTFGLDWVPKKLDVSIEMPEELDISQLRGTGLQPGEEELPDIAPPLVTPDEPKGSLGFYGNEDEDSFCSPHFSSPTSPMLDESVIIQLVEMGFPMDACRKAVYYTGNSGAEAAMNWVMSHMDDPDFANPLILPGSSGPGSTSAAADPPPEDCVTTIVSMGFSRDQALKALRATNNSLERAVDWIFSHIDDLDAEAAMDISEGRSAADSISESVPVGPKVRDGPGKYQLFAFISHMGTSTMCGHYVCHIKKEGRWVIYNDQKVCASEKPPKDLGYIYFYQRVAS
Outline: as §1

USP54 = USP54 (UniProt Q70EL1)
Outline: as §1

USP7 = USP7 (UniProt Q93009)
Outline: as §1

USP8 = molecular target: T5, USP8 (UniProt P40818)
T5 sequence (whole entry): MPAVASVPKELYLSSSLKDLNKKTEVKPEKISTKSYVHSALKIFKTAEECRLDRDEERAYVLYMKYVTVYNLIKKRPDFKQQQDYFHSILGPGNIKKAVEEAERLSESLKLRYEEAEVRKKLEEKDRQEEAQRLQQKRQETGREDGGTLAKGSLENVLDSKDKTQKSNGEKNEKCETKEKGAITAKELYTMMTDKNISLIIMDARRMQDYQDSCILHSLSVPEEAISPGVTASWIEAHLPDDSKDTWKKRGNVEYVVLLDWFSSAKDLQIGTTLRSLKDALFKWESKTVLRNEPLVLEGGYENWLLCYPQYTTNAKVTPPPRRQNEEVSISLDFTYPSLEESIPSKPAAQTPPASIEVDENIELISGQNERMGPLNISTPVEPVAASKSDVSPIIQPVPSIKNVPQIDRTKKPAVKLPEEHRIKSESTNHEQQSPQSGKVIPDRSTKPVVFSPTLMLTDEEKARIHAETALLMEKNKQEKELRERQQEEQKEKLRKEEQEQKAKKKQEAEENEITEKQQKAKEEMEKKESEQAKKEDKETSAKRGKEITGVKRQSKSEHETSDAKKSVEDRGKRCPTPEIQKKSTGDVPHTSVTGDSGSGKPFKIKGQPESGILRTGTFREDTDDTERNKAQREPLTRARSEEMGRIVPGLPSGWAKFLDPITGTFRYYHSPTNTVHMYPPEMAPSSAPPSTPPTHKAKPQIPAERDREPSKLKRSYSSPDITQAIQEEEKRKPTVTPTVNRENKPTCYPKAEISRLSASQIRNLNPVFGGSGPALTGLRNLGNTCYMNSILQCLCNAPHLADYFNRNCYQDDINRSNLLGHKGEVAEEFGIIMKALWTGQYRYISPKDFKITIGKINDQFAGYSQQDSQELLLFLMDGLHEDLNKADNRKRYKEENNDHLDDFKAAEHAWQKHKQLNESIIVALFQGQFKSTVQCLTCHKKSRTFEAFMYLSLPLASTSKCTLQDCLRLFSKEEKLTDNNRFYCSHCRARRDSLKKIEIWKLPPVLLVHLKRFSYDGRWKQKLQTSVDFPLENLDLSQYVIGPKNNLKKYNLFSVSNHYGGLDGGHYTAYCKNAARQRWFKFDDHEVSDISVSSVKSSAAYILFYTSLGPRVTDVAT
Outline: as §1

Measured: log2 ratio of Biotin-Ahx-Ub-VS probe labelling

USP7, sequence (Q93009 whole entry, looked up): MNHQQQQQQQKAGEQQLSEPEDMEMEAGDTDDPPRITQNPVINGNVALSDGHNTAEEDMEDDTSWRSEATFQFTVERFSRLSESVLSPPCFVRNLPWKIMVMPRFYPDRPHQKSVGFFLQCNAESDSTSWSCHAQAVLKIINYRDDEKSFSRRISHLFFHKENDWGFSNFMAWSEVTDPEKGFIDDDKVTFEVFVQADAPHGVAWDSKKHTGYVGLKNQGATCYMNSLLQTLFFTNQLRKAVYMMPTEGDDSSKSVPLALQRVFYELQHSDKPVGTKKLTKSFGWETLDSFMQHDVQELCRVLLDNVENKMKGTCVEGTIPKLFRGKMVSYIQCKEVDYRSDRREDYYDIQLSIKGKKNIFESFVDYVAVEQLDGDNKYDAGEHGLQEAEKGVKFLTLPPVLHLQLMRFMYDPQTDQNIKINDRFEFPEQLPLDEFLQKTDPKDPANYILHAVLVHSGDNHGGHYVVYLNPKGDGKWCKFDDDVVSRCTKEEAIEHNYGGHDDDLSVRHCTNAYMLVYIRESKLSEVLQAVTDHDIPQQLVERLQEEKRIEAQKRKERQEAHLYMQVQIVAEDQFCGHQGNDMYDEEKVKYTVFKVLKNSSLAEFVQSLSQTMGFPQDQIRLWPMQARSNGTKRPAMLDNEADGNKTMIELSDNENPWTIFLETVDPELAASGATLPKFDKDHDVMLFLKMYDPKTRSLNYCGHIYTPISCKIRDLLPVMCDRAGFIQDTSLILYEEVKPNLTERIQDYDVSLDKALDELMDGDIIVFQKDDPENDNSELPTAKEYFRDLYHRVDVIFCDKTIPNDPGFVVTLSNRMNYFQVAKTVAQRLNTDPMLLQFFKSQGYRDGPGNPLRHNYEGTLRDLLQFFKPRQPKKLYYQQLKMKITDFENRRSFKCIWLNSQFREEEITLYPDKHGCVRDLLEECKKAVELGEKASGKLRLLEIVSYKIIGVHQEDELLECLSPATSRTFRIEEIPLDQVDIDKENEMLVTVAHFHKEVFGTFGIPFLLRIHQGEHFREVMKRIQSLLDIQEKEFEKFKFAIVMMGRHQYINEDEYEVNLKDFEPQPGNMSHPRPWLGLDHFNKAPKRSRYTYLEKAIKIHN
USP46, sequence (P62068 whole entry): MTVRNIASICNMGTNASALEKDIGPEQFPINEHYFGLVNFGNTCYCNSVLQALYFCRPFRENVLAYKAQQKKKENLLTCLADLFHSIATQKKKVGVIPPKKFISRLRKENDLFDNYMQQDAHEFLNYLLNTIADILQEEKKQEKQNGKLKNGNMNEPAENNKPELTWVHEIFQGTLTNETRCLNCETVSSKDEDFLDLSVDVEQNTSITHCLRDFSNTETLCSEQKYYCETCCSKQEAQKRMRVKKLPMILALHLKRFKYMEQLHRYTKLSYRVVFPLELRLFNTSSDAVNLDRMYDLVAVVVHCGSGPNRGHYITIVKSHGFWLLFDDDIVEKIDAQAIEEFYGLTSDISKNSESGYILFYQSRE
USP54, sequence (Q70EL1 whole entry): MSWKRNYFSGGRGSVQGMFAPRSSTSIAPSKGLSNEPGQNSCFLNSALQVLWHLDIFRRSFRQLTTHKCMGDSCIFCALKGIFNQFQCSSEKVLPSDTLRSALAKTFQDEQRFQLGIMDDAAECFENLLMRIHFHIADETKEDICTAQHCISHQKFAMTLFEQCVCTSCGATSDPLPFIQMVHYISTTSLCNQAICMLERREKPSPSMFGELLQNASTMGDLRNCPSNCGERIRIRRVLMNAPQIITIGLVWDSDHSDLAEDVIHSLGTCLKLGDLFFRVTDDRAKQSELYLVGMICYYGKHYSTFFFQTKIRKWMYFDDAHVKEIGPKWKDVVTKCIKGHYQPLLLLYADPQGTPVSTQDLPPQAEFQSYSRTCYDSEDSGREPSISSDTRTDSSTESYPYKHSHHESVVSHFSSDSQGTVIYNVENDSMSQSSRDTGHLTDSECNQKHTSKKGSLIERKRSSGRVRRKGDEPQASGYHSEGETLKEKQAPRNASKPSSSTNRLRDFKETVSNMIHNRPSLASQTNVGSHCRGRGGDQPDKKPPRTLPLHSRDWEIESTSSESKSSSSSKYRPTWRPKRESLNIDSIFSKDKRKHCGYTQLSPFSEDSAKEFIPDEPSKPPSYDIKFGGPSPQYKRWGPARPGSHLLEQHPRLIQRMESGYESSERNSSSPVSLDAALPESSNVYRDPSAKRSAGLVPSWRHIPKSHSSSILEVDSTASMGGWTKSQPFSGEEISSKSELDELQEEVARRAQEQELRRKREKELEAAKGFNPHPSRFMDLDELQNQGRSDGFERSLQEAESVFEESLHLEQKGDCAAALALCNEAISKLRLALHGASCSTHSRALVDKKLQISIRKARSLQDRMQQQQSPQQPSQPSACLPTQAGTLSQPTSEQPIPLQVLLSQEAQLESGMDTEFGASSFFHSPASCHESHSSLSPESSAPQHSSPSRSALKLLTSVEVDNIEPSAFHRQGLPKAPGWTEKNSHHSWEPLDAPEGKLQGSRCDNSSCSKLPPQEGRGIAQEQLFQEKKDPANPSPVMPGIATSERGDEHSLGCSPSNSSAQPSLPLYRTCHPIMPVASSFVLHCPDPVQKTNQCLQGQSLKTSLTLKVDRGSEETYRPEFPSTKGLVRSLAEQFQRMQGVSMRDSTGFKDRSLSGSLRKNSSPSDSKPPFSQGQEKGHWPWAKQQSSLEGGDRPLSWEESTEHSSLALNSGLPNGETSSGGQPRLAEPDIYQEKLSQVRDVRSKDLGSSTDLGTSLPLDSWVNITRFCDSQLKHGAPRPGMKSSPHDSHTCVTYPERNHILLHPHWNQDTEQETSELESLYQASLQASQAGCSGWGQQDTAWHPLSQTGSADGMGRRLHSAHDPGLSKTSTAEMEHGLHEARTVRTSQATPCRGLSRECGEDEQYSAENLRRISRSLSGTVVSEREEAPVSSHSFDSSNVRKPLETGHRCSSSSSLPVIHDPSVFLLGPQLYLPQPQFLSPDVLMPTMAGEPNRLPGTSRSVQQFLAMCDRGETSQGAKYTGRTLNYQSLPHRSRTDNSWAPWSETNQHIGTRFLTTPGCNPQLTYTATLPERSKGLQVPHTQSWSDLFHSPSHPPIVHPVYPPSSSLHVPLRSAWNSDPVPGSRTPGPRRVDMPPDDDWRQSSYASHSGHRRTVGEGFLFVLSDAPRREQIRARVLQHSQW

O=C(CCl)NC1CCC(C(F)(F)F)CC1 (stereo not drawn)
inactive: USP42 0.589 | USP46 -0.0439 | USP47 -0.0726 | USP48 -0.174 | USP5 -0.36 | USP54 0.0395 | USP7 -0.303 | USP8 -0.0509
